# Data published in the supplement of paper PMC10849652.
# Of roughly 7,900 targets only a part is listed; those with a hit were picked by preference. About 0.6% of all pairs of compound and target were hits. Values without a mark were called inactive.
# Tests used:
# Assay in all cases: log2 fold change, soluble protein after heating vs DMSO (PISA); higher = thermal stabilisation; K562 cells, 10 uM, 30 min; active = over 0.2 and 3.5 SD of the protein, either way, in both replicates (recomputed)
# [1] = compound: NC(=O)Nc1cc(-c2cccc(F)c2)sc1C(=O)N[C@H]1CCCNC1
# How it was run: (§1)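 K562 cells at 2×10^6 cells/mL were treated with 10 μM compound for 30 min. Aliquots were heated for 3 min across 48°C-58°C, pooled, and extracted in PBS with 0.5% NP-40 at 4°C; soluble protein was the supernatant after 21,000xg for 90 min. Soluble protein was quantified by TMTpro 16plex LC-MS/MS with channel sums equalised, and reported as log2 fold change in thermal stability against DMSO controls, with values from duplicates.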
# [2] = compound: NC(=O)c1cnc(N[C@@H]2CCCC[C@@H]2N)nc1Nc1cccc(-n2nccn2)c1
# How it was run: as §1
# [3] = compound: NC1(c2ccc(-c3nc4ccn5c(=O)[nH]nc5c4cc3-c3ccccc3)cc2)CCC1
# How it was run: as §1
# [4] = compound: NCC(=O)Nc1ccc(-n2nc(C(F)(F)F)cc2-c2ccc3c(ccc4ccccc43)c2)cc1
# How it was run: as §1
# entinostat = compound: Nc1ccccc1NC(=O)c1ccc(CNC(=O)OCc2cccnc2)cc1 [entinostat]
# How it was run: as §1
# vorinostat = compound: O=C(CCCCCCC(=O)Nc1ccccc1)NO [vorinostat]
# How it was run: as §1
# citarinostat = compound: O=C(CCCCCCNC(=O)c1cnc(N(c2ccccc2)c2ccccc2Cl)nc1)NO [citarinostat]
# How it was run: as §1
# silmitasertib = compound: O=C(O)c1ccc2c(c1)nc(Nc1cccc(Cl)c1)c1ccncc12 [silmitasertib]
# How it was run: as §1
# [5] = compound: O=C1NC(=O)C(c2cnc3ccccn23)=C1c1cn2c3c(cc(F)cc13)CN(C(=O)N1CCCCC1)CC2
# How it was run: as §1
# [6] = compound: c1cc(OCCN2CCCCC2)cc(-c2n[nH]c3ccc(-c4nnc[nH]4)cc23)c1
# How it was run: as §1
# entospletinib = compound: c1cn2cc(-c3ccc4cn[nH]c4c3)nc(Nc3ccc(N4CCOCC4)cc3)c2n1 [entospletinib]
# How it was run: as §1
# Sequence of UniProt Q16656 (Q16656 whole entry, looked up): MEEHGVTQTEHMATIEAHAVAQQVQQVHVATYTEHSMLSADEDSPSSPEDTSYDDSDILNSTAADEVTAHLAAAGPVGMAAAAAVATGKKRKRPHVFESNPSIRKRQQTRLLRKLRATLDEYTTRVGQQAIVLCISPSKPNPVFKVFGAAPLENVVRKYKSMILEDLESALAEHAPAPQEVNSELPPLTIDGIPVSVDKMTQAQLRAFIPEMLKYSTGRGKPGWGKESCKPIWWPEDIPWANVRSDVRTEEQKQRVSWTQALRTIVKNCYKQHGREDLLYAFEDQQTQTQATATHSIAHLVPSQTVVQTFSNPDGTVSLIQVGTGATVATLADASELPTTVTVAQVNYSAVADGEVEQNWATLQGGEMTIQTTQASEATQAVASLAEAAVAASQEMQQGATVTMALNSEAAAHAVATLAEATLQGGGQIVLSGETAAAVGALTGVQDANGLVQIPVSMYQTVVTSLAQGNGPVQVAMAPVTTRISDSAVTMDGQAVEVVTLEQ
# Sequence of UniProt Q330K2 (Q330K2 whole entry, looked up): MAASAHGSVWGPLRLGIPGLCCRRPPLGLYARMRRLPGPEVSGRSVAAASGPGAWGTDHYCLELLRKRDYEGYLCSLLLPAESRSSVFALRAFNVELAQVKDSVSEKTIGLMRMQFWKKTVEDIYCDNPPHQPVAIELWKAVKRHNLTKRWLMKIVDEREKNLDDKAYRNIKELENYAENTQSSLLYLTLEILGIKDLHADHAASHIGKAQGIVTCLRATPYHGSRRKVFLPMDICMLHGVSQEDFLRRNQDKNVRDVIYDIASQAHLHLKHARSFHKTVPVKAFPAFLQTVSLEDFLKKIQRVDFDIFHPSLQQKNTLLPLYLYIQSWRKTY
# Sequence of UniProt O43847 (O43847 whole entry, looked up): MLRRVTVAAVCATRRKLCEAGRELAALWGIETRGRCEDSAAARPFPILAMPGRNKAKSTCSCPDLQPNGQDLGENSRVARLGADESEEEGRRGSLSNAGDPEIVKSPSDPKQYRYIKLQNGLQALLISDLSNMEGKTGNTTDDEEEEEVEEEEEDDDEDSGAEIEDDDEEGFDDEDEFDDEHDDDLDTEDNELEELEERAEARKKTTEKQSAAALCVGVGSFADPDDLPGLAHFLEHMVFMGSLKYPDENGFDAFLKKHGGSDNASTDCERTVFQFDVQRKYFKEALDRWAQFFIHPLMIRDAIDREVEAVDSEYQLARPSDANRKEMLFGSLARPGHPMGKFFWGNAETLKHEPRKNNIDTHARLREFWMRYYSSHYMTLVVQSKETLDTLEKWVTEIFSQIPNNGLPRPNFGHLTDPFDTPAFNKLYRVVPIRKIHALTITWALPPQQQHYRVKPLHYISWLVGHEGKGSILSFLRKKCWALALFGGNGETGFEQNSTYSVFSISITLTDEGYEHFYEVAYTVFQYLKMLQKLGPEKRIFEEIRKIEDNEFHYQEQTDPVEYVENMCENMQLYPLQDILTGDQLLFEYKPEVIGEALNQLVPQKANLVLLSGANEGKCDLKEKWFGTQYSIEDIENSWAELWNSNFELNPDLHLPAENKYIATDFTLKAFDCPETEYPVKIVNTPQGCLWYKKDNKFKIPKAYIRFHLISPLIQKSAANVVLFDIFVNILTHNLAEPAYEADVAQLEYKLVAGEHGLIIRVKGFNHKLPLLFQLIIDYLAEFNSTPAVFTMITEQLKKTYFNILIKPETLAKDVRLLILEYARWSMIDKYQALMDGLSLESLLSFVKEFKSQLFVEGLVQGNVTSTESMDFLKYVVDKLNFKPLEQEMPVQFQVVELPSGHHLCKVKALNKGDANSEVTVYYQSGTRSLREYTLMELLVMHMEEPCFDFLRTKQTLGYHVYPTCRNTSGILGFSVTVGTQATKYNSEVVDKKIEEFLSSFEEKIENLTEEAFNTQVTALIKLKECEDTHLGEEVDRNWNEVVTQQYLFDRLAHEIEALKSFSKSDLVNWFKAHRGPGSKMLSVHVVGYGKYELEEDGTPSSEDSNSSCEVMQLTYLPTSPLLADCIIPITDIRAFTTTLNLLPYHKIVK
# Sequence of UniProt Q92621 (Q92621 whole entry, looked up): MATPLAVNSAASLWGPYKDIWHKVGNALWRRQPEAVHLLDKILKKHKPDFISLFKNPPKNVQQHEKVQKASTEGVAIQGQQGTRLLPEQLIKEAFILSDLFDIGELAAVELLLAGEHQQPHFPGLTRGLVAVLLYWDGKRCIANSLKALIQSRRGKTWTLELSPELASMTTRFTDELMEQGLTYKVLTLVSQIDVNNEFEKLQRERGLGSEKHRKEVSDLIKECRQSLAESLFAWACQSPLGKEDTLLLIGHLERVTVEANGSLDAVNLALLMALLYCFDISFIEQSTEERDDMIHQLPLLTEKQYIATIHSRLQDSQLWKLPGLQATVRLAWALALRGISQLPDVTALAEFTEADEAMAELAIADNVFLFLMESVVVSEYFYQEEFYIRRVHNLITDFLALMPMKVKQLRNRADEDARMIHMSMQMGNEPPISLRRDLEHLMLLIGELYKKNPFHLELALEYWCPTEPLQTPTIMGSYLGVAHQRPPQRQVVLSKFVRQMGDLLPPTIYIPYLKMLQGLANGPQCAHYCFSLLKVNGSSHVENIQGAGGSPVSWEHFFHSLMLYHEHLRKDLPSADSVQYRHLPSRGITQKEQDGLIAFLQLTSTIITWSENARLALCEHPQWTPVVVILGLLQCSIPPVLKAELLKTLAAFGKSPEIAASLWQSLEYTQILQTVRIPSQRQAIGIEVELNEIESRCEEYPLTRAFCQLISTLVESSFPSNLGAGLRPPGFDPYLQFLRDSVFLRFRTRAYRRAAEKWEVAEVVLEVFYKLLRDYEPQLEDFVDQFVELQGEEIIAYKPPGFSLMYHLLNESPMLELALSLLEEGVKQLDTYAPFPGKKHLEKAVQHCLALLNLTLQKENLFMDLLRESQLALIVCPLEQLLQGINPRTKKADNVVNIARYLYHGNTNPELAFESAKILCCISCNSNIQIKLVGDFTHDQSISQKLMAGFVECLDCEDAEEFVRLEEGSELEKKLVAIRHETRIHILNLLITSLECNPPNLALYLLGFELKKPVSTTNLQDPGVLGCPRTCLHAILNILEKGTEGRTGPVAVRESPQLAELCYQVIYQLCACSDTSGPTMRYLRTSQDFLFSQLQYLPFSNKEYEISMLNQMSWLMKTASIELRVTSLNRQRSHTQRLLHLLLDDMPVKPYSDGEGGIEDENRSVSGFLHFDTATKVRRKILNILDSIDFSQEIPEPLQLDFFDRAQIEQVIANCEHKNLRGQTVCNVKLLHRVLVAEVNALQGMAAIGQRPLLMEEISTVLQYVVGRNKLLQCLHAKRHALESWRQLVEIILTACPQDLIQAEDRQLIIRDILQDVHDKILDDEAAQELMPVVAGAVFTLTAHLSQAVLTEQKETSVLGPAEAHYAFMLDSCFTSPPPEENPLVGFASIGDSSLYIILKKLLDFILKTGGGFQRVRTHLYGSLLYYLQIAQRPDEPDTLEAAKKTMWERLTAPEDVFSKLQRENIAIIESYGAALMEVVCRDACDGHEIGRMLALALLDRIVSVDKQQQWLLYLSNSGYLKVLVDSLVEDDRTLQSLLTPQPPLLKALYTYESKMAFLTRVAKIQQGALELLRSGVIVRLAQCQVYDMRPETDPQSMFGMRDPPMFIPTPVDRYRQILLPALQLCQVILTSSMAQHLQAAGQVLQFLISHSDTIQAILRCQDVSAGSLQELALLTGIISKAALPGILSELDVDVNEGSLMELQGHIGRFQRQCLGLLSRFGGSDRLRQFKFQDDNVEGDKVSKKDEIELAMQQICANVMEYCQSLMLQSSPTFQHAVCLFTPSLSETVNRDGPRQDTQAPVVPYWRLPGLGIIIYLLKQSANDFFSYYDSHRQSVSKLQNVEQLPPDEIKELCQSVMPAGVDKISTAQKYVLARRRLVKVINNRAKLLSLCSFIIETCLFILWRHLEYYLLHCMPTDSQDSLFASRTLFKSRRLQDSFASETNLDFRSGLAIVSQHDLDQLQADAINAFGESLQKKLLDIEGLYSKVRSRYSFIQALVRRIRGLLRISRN
# Sequence of UniProt P55786 (P55786 whole entry, looked up): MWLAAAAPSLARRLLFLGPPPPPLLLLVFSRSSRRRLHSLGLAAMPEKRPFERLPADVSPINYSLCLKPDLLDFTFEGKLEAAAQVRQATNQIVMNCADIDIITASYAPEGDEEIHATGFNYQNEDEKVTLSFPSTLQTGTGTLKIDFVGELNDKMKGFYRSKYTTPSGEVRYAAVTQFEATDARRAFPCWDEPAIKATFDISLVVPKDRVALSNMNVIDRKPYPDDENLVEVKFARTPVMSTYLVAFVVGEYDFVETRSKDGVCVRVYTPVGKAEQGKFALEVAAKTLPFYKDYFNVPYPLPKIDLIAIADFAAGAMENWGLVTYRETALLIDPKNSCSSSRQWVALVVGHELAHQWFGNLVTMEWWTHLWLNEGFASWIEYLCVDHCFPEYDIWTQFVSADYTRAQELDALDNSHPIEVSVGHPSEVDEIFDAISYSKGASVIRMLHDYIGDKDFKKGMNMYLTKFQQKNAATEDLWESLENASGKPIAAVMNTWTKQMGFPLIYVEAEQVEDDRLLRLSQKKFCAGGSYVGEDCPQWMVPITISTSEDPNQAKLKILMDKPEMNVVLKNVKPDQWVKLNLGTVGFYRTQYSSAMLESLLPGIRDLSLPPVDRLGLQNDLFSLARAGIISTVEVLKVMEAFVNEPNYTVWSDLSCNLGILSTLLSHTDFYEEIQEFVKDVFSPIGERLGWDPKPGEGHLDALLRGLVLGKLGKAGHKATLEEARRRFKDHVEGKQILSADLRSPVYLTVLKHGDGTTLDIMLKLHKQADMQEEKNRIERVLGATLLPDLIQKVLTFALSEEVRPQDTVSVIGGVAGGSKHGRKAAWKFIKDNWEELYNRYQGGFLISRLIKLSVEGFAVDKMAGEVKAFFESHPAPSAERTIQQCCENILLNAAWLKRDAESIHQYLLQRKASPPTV
# Sequence of UniProt P56556 (P56556 whole entry, looked up): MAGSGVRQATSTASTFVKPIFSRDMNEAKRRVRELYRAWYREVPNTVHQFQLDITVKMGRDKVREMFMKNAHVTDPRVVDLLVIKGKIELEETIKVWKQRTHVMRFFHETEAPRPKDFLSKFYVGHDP
Target,log2 fold change [1],log2 fold change [2],log2 fold change [3],log2 fold change [4],log2 fold change (entinostat),log2 fold change (vorinostat),log2 fold change (citarinostat),log2 fold change (silmitasertib),log2 fold change [5],log2 fold change [6],log2 fold change (entospletinib)
MRPL50 (UniProt Q8N5N7),0.024,0.154,0.035,0.074,0.059,-0.102,0.051,0.006,-0.078,-0.078,-0.005
MUL1 (UniProt Q969V5),-0.029,-0.041,0.648 (active),-0.024,-0.007,0.086,-0.002,-0.018,-0.021,-0.049,-0.005
NAA38 isoform 2 (UniProt Q9BRA0),-0.064,-0.029,-0.105,0.026,-0.009,-0.041,-0.152,0.017,0.038,-0.264,0.13
OSBP (UniProt P22059),-0.007,0.019,-0.17,-0.036,0.024,0.013,0.03,0.014,-0.131,-0.066,-0.013
NPEPPS (UniProt P55786),-0.02,-0.035,-0.046,-0.041,-0.007,0.076,0.048,-0.038,-0.003,-0.03,-0.007
MRPS6 (UniProt P82932),0.023,0.009,-0.133,0.003,0.03,0.108,0.079,-0.036,-0.042,-0.031,0.046
NUP205 (UniProt Q92621),-0.042,-0.023,-0.075,-0.1,0.017,0.041,0.101,0.058,-0.073,-0.069,-0.041
NDUFB10 (UniProt O96000),-0.062,-0.06,-0.054,-0.022,-0.034,-0.053,0.031,0.021,-0.018,-0.006,0.003
NMD3 (UniProt Q96D46),-0.159,-0.034,-0.098,-0.037,-0.001,0,0.085,-0.048,-0.071,-0.047,-0.001
MSH3 (UniProt P20585),-0.175,-0.001,-0.126,-0.007,-0.032,-0.017,0.031,0.034,-0.069,-0.019,-0.095
MRPL46 (UniProt Q9H2W6),-0.067,0.009,0.023,-0.014,-0.003,0.011,0.007,0.005,0.028,-0.062,0.025
MRPS15 (UniProt P82914),0.039,0.06,-0.057,0.119,0.072,0.077,0.028,-0.114,0.085,-0.031,0.044
NOSIP (UniProt Q9Y314),0,-0.004,-0.095,-0.121,0.16,0.163,0.136,0.082,-0.095,0.019,-0.146
PAAF1 (UniProt Q9BRP4),0.028,-0.011,-0.078,0.019,0.006,-0.013,-0.003,-0.001,0.014,-0.025,-0.023
OTULIN (UniProt Q96BN8),0.008,-0.017,-0.183,-0.093,0.097,0.038,-0.005,0.086,-0.143,-0.077,0.1
NRF1 isoform 4 (UniProt Q16656),0.021,-0.088,-0.129,-0.037,0.056,0.047,0.039,-0.02,-0.064,0.04,-0.041
NDUFAF6 (UniProt Q330K2),0,-0.152,-0.291,0,0.026,0.122,0.086,-0.02,-0.065,-0.031,-0.121
NRDC isoform 2 (UniProt O43847),-0.01,-0.044,-0.057,-0.036,0.043,0.04,0.024,0.025,-0.05,-0.06,-0.005
NUP98 (UniProt P52948),0.018,-0.086,-0.025,-0.076,0,0.052,0.028,0.072,0.001,-0.073,0.003
NPC1 (UniProt O15118),0.002,0.039,-0.196,-0.017,-0.049,0.004,0.017,0.031,0.027,-0.106,0.023
MRPL34 (UniProt Q9BQ48),0.02,0.018,0.045,0.095,-0.041,0.035,0.004,0.053,0.09,-0.175,0.047
NMRAL1 (UniProt Q9HBL8),0.391,1.06 (active),0.717,-0.16,-0.052,-0.139,-0.151,0.018,-0.005,0.374,0.135
NDUFA6 (UniProt P56556),-0.023,0.028,-0.113,-0.083,0.056,0.118,0.036,-0.016,-0.131,-0.011,-0.041
NCOA7 (UniProt Q8NI08),-0.061,-0.036,-0.068,-0.033,-0.067,0.026,-0.001,0.022,-0.093,-0.005,0.003
MOV10 (UniProt Q9HCE1),0.007,0.031,0.178,0.018,0.016,-0.02,-0.054,0.133,0.187,-0.164,0.14
NEMP1 (UniProt O14524),-0.007,-0.204,-0.078,-0.181,0.028,0.078,0.026,-0.019,-0.029,-0.113,-0.121
NOL11 (UniProt Q9H8H0),0.042,0.055,0.041,0.038,-0.019,-0.013,0.035,0.068,0.02,-0.041,-0.05
MRPS2 (UniProt Q9Y399),0.105,-0.079,-0.102,0.062,0.034,0.096,0.001,-0.103,-0.021,-0.01,0.059
